{
  "source": "the supplement of paper PMC3334620",
  "note": "Whole data set: some 33,000 sequences, median “E-score (-0.5 to 0.5)” near -8e-05, cut for the highest 2% near 0.23. The list comes from a sample in which the highest values are over-represented; it also holds similar and randomly drawn sequences.",
  "data": [
    {"target": "T1, Nrg2 (UniProt P38082)", "T1 sequence": "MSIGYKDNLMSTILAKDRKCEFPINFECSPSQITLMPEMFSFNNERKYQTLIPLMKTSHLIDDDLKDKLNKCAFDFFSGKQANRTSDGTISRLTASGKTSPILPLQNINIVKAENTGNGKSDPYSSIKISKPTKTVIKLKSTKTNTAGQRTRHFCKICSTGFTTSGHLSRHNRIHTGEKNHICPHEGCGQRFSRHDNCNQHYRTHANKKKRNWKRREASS", "experiment": "PBM E-score (8-mer binding enrichment) (E-score (-0.5 to 0.5)); higher = stronger / more preferred TF binding", "conditions": "protein concentration: 100 nM; construct: GST-full length", "how_it_was_run": "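Each ungapped eight-base word and its reverse complement, pooled, received an E-score from the Universal PBM Analysis Suite. Underlying scans, normalised with masliner, recorded fluorescent anti-GST bound to GST-tagged yeast transcription factors. These were applied at about 100-200 nM to universal all-10-mer Agilent arrays double-stranded by primer extension.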", "values": [
      {"sequence": "GAAGGACA", "PBM E-score": -0.00553},
      {"sequence": "ATTCGTTG", "PBM E-score": 0.239},
      {"sequence": "AAGGTGCG", "PBM E-score": -0.0555},
      {"sequence": "GAAGGGAC", "PBM E-score": 0.159},
      {"sequence": "CATCTTAA", "PBM E-score": 0.251},
      {"sequence": "CGATTCGA", "PBM E-score": 0.27},
      {"sequence": "GTGATGAA", "PBM E-score": 0.0611},
      {"sequence": "GCTGAGCA", "PBM E-score": 0.0693},
      {"sequence": "AGGGTGCG", "PBM E-score": 0.0103},
      {"sequence": "TAGTATCA", "PBM E-score": 0.283},
      {"sequence": "TCCATCGA", "PBM E-score": -0.021},
      {"sequence": "CCGGGTCC", "PBM E-score": -0.171},
      {"sequence": "GCCGCCAC", "PBM E-score": -0.231},
      {"sequence": "ACCATGGG", "PBM E-score": -0.0447},
      {"sequence": "TCATGCAA", "PBM E-score": 0.192},
      {"sequence": "CTATAAAC", "PBM E-score": -0.086},
      {"sequence": "GCCTGAAA", "PBM E-score": 0.115},
      {"sequence": "ACCATCTC", "PBM E-score": 0.0848},
      {"sequence": "AACGCAGA", "PBM E-score": -0.0108},
      {"sequence": "CAAGGGAC", "PBM E-score": 0.261},
      {"sequence": "AAACCTCC", "PBM E-score": -0.115},
      {"sequence": "GAGCGCGC", "PBM E-score": 0.263},
      {"sequence": "CCTATATA", "PBM E-score": 0.0688},
      {"sequence": "TAACTCGA", "PBM E-score": 0.294},
      {"sequence": "AGGCATCC", "PBM E-score": -0.161},
      {"sequence": "ATAAACCC", "PBM E-score": 0.307},
      {"sequence": "TCCTGAAA", "PBM E-score": -0.0476},
      {"sequence": "CATGGTTC", "PBM E-score": 0.0101},
      {"sequence": "CAAAAAAA", "PBM E-score": 0.245},
      {"sequence": "ATTAAAAA", "PBM E-score": 0.246},
      {"sequence": "TGACCCCA", "PBM E-score": 0.0468},
      {"sequence": "AGGCATAT", "PBM E-score": -0.0234},
      {"sequence": "CATCCGAA", "PBM E-score": 0.168},
      {"sequence": "ACCCAGGA", "PBM E-score": -0.227},
      {"sequence": "ACATAATC", "PBM E-score": 0.193},
      {"sequence": "CAATGATA", "PBM E-score": 0.128},
      {"sequence": "AAAGGGTT", "PBM E-score": 0.0608},
      {"sequence": "GTCACGCA", "PBM E-score": 0.0867},
      {"sequence": "TACCGCGA", "PBM E-score": 0.0041},
      {"sequence": "CTTACCCA", "PBM E-score": 0.0294},
      {"sequence": "ATACATAA", "PBM E-score": 0.0727},
      {"sequence": "ACCCCATG", "PBM E-score": 0.217},
      {"sequence": "GTAATTGA", "PBM E-score": 0.00642},
      {"sequence": "AAATTATA", "PBM E-score": 0.175},
      {"sequence": "ATGCTCGG", "PBM E-score": 0.117},
      {"sequence": "AGGGGTAG", "PBM E-score": -0.0372},
      {"sequence": "GATAAATC", "PBM E-score": 0.023},
      {"sequence": "AGTATGAA", "PBM E-score": 0.254},
      {"sequence": "AATAAATT", "PBM E-score": 0.215},
      {"sequence": "AAAAGCGG", "PBM E-score": -0.12},
      {"sequence": "TAGGACAA", "PBM E-score": 0.049},
      {"sequence": "AGGGTCCC", "PBM E-score": 0.397},
      {"sequence": "GAGGCCGA", "PBM E-score": -0.0441},
      {"sequence": "TCGCAGAA", "PBM E-score": -0.114},
      {"sequence": "ATCAAACC", "PBM E-score": 0.123},
      {"sequence": "CCAGGGTA", "PBM E-score": 0.304},
      {"sequence": "CCCAGGGA", "PBM E-score": 0.124},
      {"sequence": "AAGTGCGG", "PBM E-score": 0.133},
      {"sequence": "ACATAGAA", "PBM E-score": 0.157},
      {"sequence": "ACAAGAGC", "PBM E-score": 0.0831},
      {"sequence": "ATGACAAC", "PBM E-score": 0.239},
      {"sequence": "TGCCAACA", "PBM E-score": 0.0266},
      {"sequence": "CAAACGAA", "PBM E-score": -0.0374},
      {"sequence": "CAGACGGC", "PBM E-score": -0.16},
      {"sequence": "CTTCGGAC", "PBM E-score": 0.0444},
      {"sequence": "CTTTTAAA", "PBM E-score": -0.168},
      {"sequence": "AACCTGGA", "PBM E-score": -0.00995},
      {"sequence": "CGATCTCC", "PBM E-score": -0.0956},
      {"sequence": "GGCGAGCC", "PBM E-score": -0.0861},
      {"sequence": "AGATGGTA", "PBM E-score": 0.0502},
      {"sequence": "CTGCTCGA", "PBM E-score": 0.073},
      {"sequence": "ATCAATTC", "PBM E-score": 0.107},
      {"sequence": "CCATGCAG", "PBM E-score": 0.155},
      {"sequence": "ACCAACAG", "PBM E-score": -0.00807},
      {"sequence": "GACCAGTA", "PBM E-score": -0.174},
      {"sequence": "AGATCAAC", "PBM E-score": 0.07},
      {"sequence": "CATGGGCA", "PBM E-score": 0.0918},
      {"sequence": "CCCAACTC", "PBM E-score": 0.256},
      {"sequence": "AAGATTCA", "PBM E-score": 0.0877},
      {"sequence": "CATTGGCC", "PBM E-score": -0.0708},
      {"sequence": "GGGGTTCA", "PBM E-score": 0.166},
      {"sequence": "GCTAAGAA", "PBM E-score": -0.103},
      {"sequence": "TCCAGACA", "PBM E-score": -0.0642},
      {"sequence": "ACGGTCCG", "PBM E-score": -0.231},
      {"sequence": "TTTATAAA", "PBM E-score": 0.245},
      {"sequence": "CTTTAGTA", "PBM E-score": -0.00347},
      {"sequence": "AACTTATA", "PBM E-score": 0.145},
      {"sequence": "GACAGGGA", "PBM E-score": 0.252},
      {"sequence": "TGACATCA", "PBM E-score": 0.232},
      {"sequence": "AATTGAGG", "PBM E-score": 0.0708},
      {"sequence": "AAGGCCCA", "PBM E-score": -0.13},
      {"sequence": "CGTATTAG", "PBM E-score": 0.0345},
      {"sequence": "ATATCTCG", "PBM E-score": 0.0423},
      {"sequence": "TAAAGCCA", "PBM E-score": 0.0522},
      {"sequence": "CAGAAAGG", "PBM E-score": 0.0423},
      {"sequence": "TATCCCAA", "PBM E-score": -0.005},
      {"sequence": "CGCATGCG", "PBM E-score": 0.0387},
      {"sequence": "ATGGGTCC", "PBM E-score": 0.0519},
      {"sequence": "AAAGGGTC", "PBM E-score": 0.318},
      {"sequence": "AGTGGTCA", "PBM E-score": -0.145},
      {"sequence": "AGGGTCCG", "PBM E-score": 0.374},
      {"sequence": "AATAGGAC", "PBM E-score": 0.0448},
      {"sequence": "TATTGCAA", "PBM E-score": 0.253},
      {"sequence": "CTCTTGAA", "PBM E-score": -0.0353},
      {"sequence": "ATTAACCG", "PBM E-score": 0.107},
      {"sequence": "GTCCCTTA", "PBM E-score": 0.288},
      {"sequence": "AGTTTGAC", "PBM E-score": -0.104},
      {"sequence": "CAGCCAGG", "PBM E-score": 0.0441},
      {"sequence": "ATATAAAC", "PBM E-score": 0.255}
    ]}
  ]
}
